DT40 TDP1 CPT: DT40-hTDP1 cell growth loss with CPT | chicken DT40 Tdp1-/-;hTDP1 cells + 20 nM CPT, ATP luminescence, 48 h | Potency, µM (top dose mostly 46.2 µM), actives largely listed as inhibitors | actives 12% (n = 420,000); further: nearly all actives have a fitted effect of over 55% in size
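Cell growth measured by CellTiter-Glo luminescence after a minimum 48 h, 37 C compound exposure with 20 nM CPT in Tdp1-knockout DT40 cells stably expressing hTDP1, seeded 400/well; qHTS titration format.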
HT1080 IDH1KD tx: toxicity to HT-1080 IDH1 knockdown cells (counter line) | HT-1080 IDH1 knockdown viability, ATP luminescence, 48 h | Potency, µM (top dose mostly 46.1 µM), actives largely listed as cytotoxic | actives 2% (n = 360,000)
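% activity derives from luminescence (CellTiter-Glo), normalised to DMSO and no-cell wells. HT-1080-IDH1KD cells, 750/well, had 48 h compound exposure at 37 °C.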
ALOX12 inh: inhibitors of human 12S-lipoxygenase ALOX12; AID 1671190; actives 1.1% (n = 580,000); P18054; purified 12hLO, xylenol orange hydroperoxide absorbance; Potency, µM (top dose mostly 108 µM), most hits filed as inhibitors
Target sequence (P18054 whole entry, looked up): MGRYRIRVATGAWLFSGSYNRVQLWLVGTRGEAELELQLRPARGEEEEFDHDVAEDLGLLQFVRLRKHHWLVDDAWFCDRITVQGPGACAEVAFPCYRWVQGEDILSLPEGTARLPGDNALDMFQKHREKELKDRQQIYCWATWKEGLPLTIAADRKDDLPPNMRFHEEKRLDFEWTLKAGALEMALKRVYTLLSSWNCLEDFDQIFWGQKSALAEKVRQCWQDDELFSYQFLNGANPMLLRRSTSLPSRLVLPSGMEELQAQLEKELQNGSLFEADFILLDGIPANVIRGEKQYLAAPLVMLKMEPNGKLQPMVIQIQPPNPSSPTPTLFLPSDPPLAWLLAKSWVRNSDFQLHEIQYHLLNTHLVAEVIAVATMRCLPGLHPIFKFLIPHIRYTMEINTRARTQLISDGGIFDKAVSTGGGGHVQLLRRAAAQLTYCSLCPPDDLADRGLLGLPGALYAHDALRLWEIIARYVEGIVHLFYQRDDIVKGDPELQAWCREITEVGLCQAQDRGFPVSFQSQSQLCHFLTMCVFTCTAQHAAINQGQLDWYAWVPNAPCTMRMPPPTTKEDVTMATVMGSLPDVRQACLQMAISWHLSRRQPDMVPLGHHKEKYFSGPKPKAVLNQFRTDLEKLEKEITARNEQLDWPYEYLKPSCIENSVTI
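Purified human 12hLO (150 nM final) in 25 mM Hepes, 0.01% Triton X-100, pH 7.0 was preincubated 15 min at room temperature with compound. Then 40 uM arachidonic acid was added, 30 min. Hydroperoxide was read by Fe-XO absorbance ratio 573/405 nm.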
TDP1 cell noCPT: qHTS for Inhibitors of human tyrosyl-DNA phosphodiesterase 1 (TDP1): qHTS in cells in absence of CPT; actives 15% (n = 420,000); Potency, µM (top dose mostly 46.2 µM), usual class: inhibitors; DT40 Tdp1-/- hTDP1 cells, no CPT, ATP luminescence, 48 h; further: nearly all actives have a fitted effect of over 55% in size
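Readout: luminescence from CellTiter-Glo after 30 min in the dark at RT. Cells: DT40 Tdp1-/- with stable hTDP1, 400/well. Exposure: compounds alone, ≥48 hr, 37 °C.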
IL1B secr inh: inhibitors of inflammasome signaling (IL-1 beta secretion). AID 743279. THP-1 LPS/ATP IL-1B secretion, AlphaLISA, 16 h; hits give low values. activity change, % at 57.5 µM. actives 4.7% (n = 360,000); in the data active means activity change below about -50%; inconclusive means mostly about -30% to -49%
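Secreted IL-1B measured by AlphaLISA bead assay after 16 h compound exposure of THP-1 cells; compounds (final up to 57.5 uM) added 1 h before LPS (250 ng/mL) and ATP (1.25 mM) stimulation; lower signal means less secretion.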
HT1080NT lethal: kills 2HG-producing HT-1080-NT fibrosarcoma cells; Potency, µM (doses to about 46.1 µM), hits mostly cytotoxic; HT-1080-NT fibrosarcoma viability, CellTiter-Glo ATP luminescence, 48 h; AID 686970; actives 1.6% (n = 360,000);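 further: NT is the 2HG producing partner of a matched IDH1 knockdown line; nearly all actives have a fitted effect of over 55% in size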
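Viability by CellTiter-Glo luminescence after 48 h compound exposure at 37C of HT-1080-NT cells (750/well, RPMI, 5% FBS). % activity scaled between DMSO wells and medium-only wells, then curve-fitted and categorized by curve class.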
A number is an active result; – = inactive; ? = inconclusive; · = not tested or not shown; [ ] = another dose, or the depositor's remark. The full list was thinned out, with hits kept by preference. Unless noted, the call rests on the fitted dose curve; in most records, active means well fitted curve in the direction sought with a large enough effect; inconclusive means small, poorly fitted or top-dose-only effect, or another doubt; inactive means no such curve, though single readings can be large; an effect the other way counts as inactive or inconclusive.

SMILES	DT40 TDP1 CPT	HT1080 IDH1KD tx	ALOX12 inh	TDP1 cell noCPT	IL1B secr inh	HT1080NT lethal
COc1cccc(-c2cc(NCc3ccc(OC)cc3OC)ncn2)c1	10µM	·	–	13µM	·	·
Cc1ccc(NC(=O)c2cc(S(=O)(=O)NCCc3ccc(Cl)cc3)ccc2F)cc1	?	·	?	13µM	·	·
Cc1ccc(C2CCN(C(=O)Nc3ccc(Cl)c(Cl)c3)C2)cc1 (stereo not given)	?	·	–	26µM	·	·
COc1ccc(CCN(C)Cc2c(O)ccc3cc(Br)ccc23)cc1OC	?	–	18µM	–	-94	–
COCCn1c(SCC(=O)Nc2ccc(S(N)(=O)=O)cc2)nc2ccccc21	–	–	–	–	–	–
COCCN(Cc1cc2cccc(C)c2[nH]c1=O)C(=O)c1ccc(OC)c(OC)c1	·	·	–	·	·	·
COc1ccc(C(=O)NCc2nnc3cc(-c4nc(C)no4)ccn23)cc1F	·	·	–	·	·	·
COc1ccc(C(c2c(NC(=O)c3ccco3)sc(C)c2C)N2CCOCC2)cc1OC (stereo not given)	–	–	–	?	–	–
CN1CCC(NC(=O)c2ccc3c(c2)n(Cc2ccc(F)cc2)c(=O)c2ccnn23)CC1	·	·	20µM	·	·	·
CC1CCCC(C)N1/N=C/c1ccc(O)c(O)c1 (stereo not given)	–	–	?	23µM	–	–
O=c1cc[nH]c2cccc(Cc3ccccc3)c12	?	–	?	13µM	–	–
CCc1ccc(C(O)c2ncc(-c3ccc(Cl)cc3)[nH]2)cc1 (stereo not given)	?	–	–	?	–	–
CSc1sc(-c2ccnc(SCCS(C)(=O)=O)n2)c(-c2ccccc2)c1C#N	?	–	–	18µM	–	–
Cc1ccc(C(=O)N2CCc3sc(C(=O)NCc4ccc(C)o4)cc3C2)cc1	·	·	–	·	·	·
O=C(N/N=C1\CC(c2ccccc2)Oc2ccccc21)c1cccnc1 (stereo not given)	?	12µM	–	21µM	–	?
CCc1nc(SCC(N)=O)c2c(=O)n(C)c(=O)n(C)c2n1	–	–	–	–	–	–
O=C(c1ccc(-c2ccc(Cl)cc2)o1)N1CCN(c2ccc([N+](=O)[O-])cc2Cl)CC1	5.2µM	?	–	2.6µM	–	?
COc1ccc2c(c1)C(CC(C)=O)N(c1ccc(-c3cccnc3)cc1)C(c1ccsc1)=C2 (stereo not given)	?	–	–	?	–	–
CN(Cc1cccs1)C(C(=O)NC1CC1)c1ccccc1 (stereo not given)	·	·	–	·	·	·
COc1ccc2oc(=O)c(C(=O)NCc3ccccc3)cc2c1	?	–	–	–	–	–
CCOc1ccccc1NC(=S)Nc1ccccc1F	–	–	?	–	–	–
CCc1cc(C(c2ccc(F)cc2)N2CCN(CC)CC2)c(NC(=O)c2ccco2)s1 (stereo not given)	·	·	10µM	·	·	·
CCn1c(=O)cc(SCC(=O)Nc2cccc(SC)c2)c2ccccc21	–	–	–	?	–	–
Cc1ccc(CNC(=O)NC2CCN(C(=O)N3CC4CC(C3)[C@H]3CCCC(=O)N3C4)CC2)cc1 (stereo not given in full)	·	·	–	·	·	·
NC(=O)c1cccc2[nH]c([C@H]3CCN(Cc4ccccn4)C3)nc12	·	·	–	·	·	·
SMILES	DT40 TDP1 CPT	HT1080 IDH1KD tx	ALOX12 inh	TDP1 cell noCPT	IL1B secr inh	HT1080NT lethal
COc1cccc(/C=N/NC(=O)c2c(C)nc3ccc(Br)cn23)c1O	4.61µM	?	·	3.26µM	–	?
Cc1ccc(C)c(C(=O)OCC(=O)Nc2cccc(S(=O)(=O)NC3=NCCCCC3)c2)c1	?	–	–	?	-69	–
CCOc1ccccc1N1CCN(C(=O)c2csc(C)c2CC)CC1	?	–	–	20.6µM	?	–
COC(=O)CNC(=O)CC12CC3CC(CC(C3)C1)C2	·	·	–	·	·	·
COc1ccc(S(=O)(=O)Nc2ccc3c(c2)OCO3)cc1OC	–	–	–	–	–	–
CCOC(=O)c1ccc(Nc2c(-c3ccc(O)c(OC)c3)nc3nc[nH]n23)cc1	12µM	·	–	16µM	·	·
CN(C)c1nc(F)c(F)c(S(=O)(=O)c2ccccc2)c1F	–	–	–	–	–	–
CCOc1ccc(CCN2C(=O)C(=O)N([C@@H](CC(C)C)CN3CCC[C@H]3CN3C(=O)C(=O)NC[C@@H]3CC(C)C)C[C@@H]2Cc2ccc(O)cc2)cc1	16µM	?	–	?	-72	–
Cc1cn2c(=O)cc(COC(=O)c3cccc(NC(=O)c4ccccc4C)c3)nc2s1	–	·	?	–	·	·
Cn1ncc(N=Cc2ccccc2)c1C(=O)Nc1cccc(Cl)c1	?	–	?	18.4µM	–	–
CC(C)C[C@@H]1N[C@H](C(=O)NC(C)C)Cc2cn(Cc3nccn3C)c3cccc1c23	·	·	–	·	·	·
O=S(=O)(Nc1ccc2c(c1)OCCO2)c1ccc(F)c(F)c1	–	–	–	?	–	–
O=S(=O)(c1ccccc1F)N1CCN(c2nc(-c3cccs3)nc3ccccc23)CC1	?	–	–	11µM	·	–
CCCCOc1ccc(NC(=O)c2cccc(C)c2)c2cccnc12	·	·	–	·	·	·
O=C(O)CSc1ccc2nnc(-c3cccnc3)n2n1	?	–	–	–	–	–
CC(=O)N1CCCc2cc(S(=O)(=O)CCC(=O)N3CCN(c4cccc(C)c4)C(C)C3)ccc21 (stereo not given)	21µM	–	–	?	–	–
Nn1cnnc1N/N=C/c1cc(Br)cc(Br)c1O	?	?	–	?	-66.7	–
CCOC(=O)c1cccc(NC(=O)C2CCCN(c3nnc(C)c4c(C)n(-c5ccccc5)nc34)C2)c1 (stereo not given)	13µM	·	–	9.2µM	·	·
COc1cc(C(=O)N2CCc3c([nH]c4ccccc34)C2c2ccc(F)cc2)cc(OC)c1OC (stereo not given)	13µM	·	–	15µM	·	·
CCN(CC)CC(=O)Nc1sc(C)cc1C(=O)c1ccccc1	?	–	–	?	–	–
COCCn1c(SCC(=O)Nc2ccc(Cl)c(S(=O)(=O)N(C)C)c2)nc2ccccc21	?	–	–	16µM	–	–
O=C(O)[C@H]1CCCC[C@H]1C(=O)Nc1ccc(Nc2ccccc2)cc1	–	–	–	?	–	–
CC[C@@H](NCCCn1cnc2c(SC)ncnc21)c1ccccc1	16µM	–	–	?	–	–
COc1ccc(CNC(=O)C2Cc3c(-c4cccc(C(C)=O)c4)ccnc3O2)cc1OC (stereo not given)	?	?	?	?	–	–
COC(=O)CN(C(=S)Nc1ccc(F)cc1)C1CC(=O)N(c2ccc(OC)cc2)C1=O (stereo not given)	?	–	32µM	–	–	–
